# BAZ2B block: qHTS Assay for Inhibitors of BAZ2B; Bromodomain adjacent to zinc finger domain protein 2B (Homo sapiens), Q9UIF8; AlphaScreen BAZ2B-H3K14Ac peptide displacement; Potency, µM (highest dose often 114 µM), for inactives: at the top dose activity change, negative = inhibition, hits mostly inhibitors; 360,000 tested, 4.4% active; further: potency means the concentration at half of the fitted maximal effect; on the % scale 0 is the no-effect control and ±100 the full control effect; nearly all actives have a fitted effect of over 60% in size
#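 AlphaScreen displacement of biotin-H3(5-23)K14Ac peptide (50 nM final) from BAZ2B (50 nM final) in PBS pH 7.4, 0.01% Tween-20; complex preformed 30 min RT, then compounds (top 110 uM) 30 min RT, beads 20 min dark.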
# G9a inh-1: qHTS Assay for Inhibitors of Histone Lysine Methyltransferase G9a. G9a H3K9 monomethylation, AlphaScreen, 2 h. Potency, µM (series often up to 102 µM), for the others: top-dose activity, negative = inhibition, actives largely listed as inhibitors. 350,000 tested, 8.8% active. AID 504332, 2011; further: potency means the concentration at half of the fitted maximal effect; on the % scale 0 is the no-effect control and ±100 the full control effect; nearly all actives have a fitted effect of over 75% in size
#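 Signal arises when biotinylated H3K9 peptide, once monomethylated, bridges streptavidin donor and antibody-captured acceptor beads. Enzyme at 20 nM was preincubated 15 min with test compounds; peptide 500 nM and SAM 20 uM then reacted for 2 h.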
# JMJD2A Tudor inh: qHTS Assay for Inhibitors of JMJD2A-Tudor Domain; AlphaScreen JMJD2A-Tudor / H3K4me3 peptide binding; Potency, µM (series often up to 114 µM), for inactives: at the top dose activity change, negative = inhibition, most hits filed as inhibitors; 390,000 tested, 4.4% active; AID 504339, 2011; further: potency means the concentration at half of the fitted maximal effect; on the % scale 0 is the no-effect control and ±100 the full control effect; nearly all actives have a fitted effect of over 50% in size
# Target sequence (O75164 whole entry, looked up, the tested form may be a part): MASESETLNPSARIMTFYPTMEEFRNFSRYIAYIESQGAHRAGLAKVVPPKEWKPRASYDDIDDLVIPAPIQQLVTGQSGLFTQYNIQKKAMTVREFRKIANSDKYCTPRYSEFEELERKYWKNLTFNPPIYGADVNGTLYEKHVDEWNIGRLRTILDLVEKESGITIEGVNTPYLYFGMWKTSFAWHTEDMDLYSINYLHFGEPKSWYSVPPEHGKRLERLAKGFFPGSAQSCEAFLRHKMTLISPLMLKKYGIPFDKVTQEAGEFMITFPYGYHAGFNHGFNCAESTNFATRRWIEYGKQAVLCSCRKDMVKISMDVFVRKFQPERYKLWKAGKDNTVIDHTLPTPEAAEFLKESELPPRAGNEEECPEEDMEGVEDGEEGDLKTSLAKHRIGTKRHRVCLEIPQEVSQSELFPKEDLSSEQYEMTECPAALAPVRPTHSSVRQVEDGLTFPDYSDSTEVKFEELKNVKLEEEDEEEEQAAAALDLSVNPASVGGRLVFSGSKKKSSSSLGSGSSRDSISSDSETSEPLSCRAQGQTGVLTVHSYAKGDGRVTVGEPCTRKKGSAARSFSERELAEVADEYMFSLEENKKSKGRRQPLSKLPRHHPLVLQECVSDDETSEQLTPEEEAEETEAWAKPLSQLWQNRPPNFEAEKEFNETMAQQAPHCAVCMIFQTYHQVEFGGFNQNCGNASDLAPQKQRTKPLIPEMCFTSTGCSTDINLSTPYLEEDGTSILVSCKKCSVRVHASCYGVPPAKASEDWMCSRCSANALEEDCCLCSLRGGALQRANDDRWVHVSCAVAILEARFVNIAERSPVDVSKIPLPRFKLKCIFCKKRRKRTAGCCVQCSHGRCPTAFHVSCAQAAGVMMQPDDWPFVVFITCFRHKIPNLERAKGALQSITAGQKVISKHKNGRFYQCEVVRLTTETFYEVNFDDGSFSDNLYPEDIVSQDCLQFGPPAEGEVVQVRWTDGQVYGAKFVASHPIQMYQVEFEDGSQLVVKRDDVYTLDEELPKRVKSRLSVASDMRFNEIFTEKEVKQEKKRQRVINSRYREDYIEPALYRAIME
# GLS inh: qHTS for Inhibitors of Glutaminase (GLS). Glutaminase kidney isoform, mitochondrial (Homo sapiens), O94925. GLS enzymatic activity, qHTS titration. Potency, µM (highest dose often 45.5 µM), inactives show at the top dose activity change, negative = inhibition, usual class: inhibitors. 410,000 tested, 0.21% active. AID 624170, 2012; further: potency means the concentration at half of the fitted maximal effect; on the % scale 0 is the no-effect control and ±100 the full control effect
#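 Coupled fluorescence readout: glutamate oxidase/HRP/Amplex Red detect glutamate formed by hKGA from L-glutamine (1 mM solution added). Buffer 45 mM KH2PO4 pH 8.2, 0.02% Tween-20; reads at t0 and 30 min RT.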
# HP1b binding inh: HTS for Inhibitors of HP1-beta Chromodomain Interactions with Methylated Histone Tails | Potency, µM (titrated, usually from 114 µM), for the others: at the highest dose activity change, negative = inhibition, actives largely listed as inhibitors | Chromobox protein homolog 1 (Homo sapiens), P83916 | 390,000 tested, 0.56% active | AlphaScreen HP1-beta / biotin-H3K9me3 peptide binding; further: potency means the concentration at half of the fitted maximal effect; nearly all actives have a fitted effect of over 70% in size
#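 Compound inhibition of the preformed complex between 50 nM HP1-beta and 50 nM biotinylated H3K9me3 peptide was read by AlphaScreen. Buffer was PBS pH 7.4 with 0.01% Tween-20. Incubations ran 30 min at room temperature, with 10 ug/mL donor/acceptor beads.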
# ME-1 prolif: qHTS Assay for Compounds Blocking the Interaction Between CBF-beta and RUNX1 for the Treatment of Acute Myeloid Leukemia: ME-1 cellular proliferation; 140 tested, 20% active; shares compounds with BAZ2B block; Potency, µM (titrated, usually from 56.1 µM), for the others: top-dose activity change, negative = inhibition, actives largely listed as inhibitors; ME-1 cell proliferation, ATP luminescence, 48 h; AID 504370, 2011
# G9a inh-2: qHTS Assay for Inhibitors of Histone Lysine Methyltransferase G9a: Hit Confirmation | shares compounds with JMJD2A Tudor inh | 370 tested, 89% active | G9a H3K9 monomethylation, AlphaScreen, 2 h | Potency, µM, hits mostly inhibitors; further: potency means the concentration at half of the fitted maximal effect; nearly all actives have a fitted effect of over 65% in size
# Numbers without * were called inactive; ? = inconclusive; · = no result shown; ! = not confirmed by another sample; [ ] = remark or other dose. Shown are actives, neighbours in structure and some others; about 10% of the full set was active somewhere. The call rests on the fitted dose curve; in most records, active means well fitted curve in the direction sought with a large enough effect; inconclusive means small, poorly fitted or top-dose-only effect, or another doubt; inactive means no such curve, though single readings can be large; an effect the other way counts as inactive or inconclusive.
SMILES,BAZ2B block,G9a inh-1,JMJD2A Tudor inh,GLS inh,HP1b binding inh,others
CCCSc1cc(OC)c(CCN)cc1OC,·,·,·,-2%[99.4 µM],·,
c1ccc(CNCCc2ccc3c(c2)OCO3)nc1,45µM*,1.8µM*,?,-1%,4%,G9a inh-2=?
Cc1ccc(OCC(=O)N2CCN(Cc3cccnc3)CC2)cc1,·,2.8µM*,4µM*,1%,?,G9a inh-2=16*
O=C(O)C1C2c3ccccc3C(=O)C1(C(=O)O)c1ccccc12 (centres undefined),·,·,-1%,-4%,42%,
CN1CCN(c2cc(N3CCCCCC3)c(F)cc2[N+](=O)[O-])CC1,?,?,?,11%,-32%,
CN[C@@H](C)[C@@H](O)c1ccccc1,-8%,22%[12.7 µM],-12%,-2%,22%,
CCCCc1ccc(C(=O)O)nc1,4µM*,6µM*!,9%,6%,33%,ME-1 prolif=?
CCn1nc(-c2ccccc2)nc2c(=O)n(C)c(=O)nc1-2,3%,?,-14%,6%,36%,ME-1 prolif=11µM*
Cc1cc(/C=C2\C(=O)NC(=O)N(c3ccc(Cl)cc3)C2=O)c(C)n1-c1sc2c(c1C#N)CCCC2,?,?,-34%,8%,0%,
CCCOc1ccccc1NP(=O)(Oc1ccccc1)Oc1ccccc1,37%,68%,53%,6%,76%,
C[C@H](CCC(=O)O)[C@H]1CC[C@H]2[C@@H]3[C@@H](O)C[C@@H]4C[C@H](O)CC[C@]4(C)[C@H]3CC[C@]12C,-13%,-15%,-10%,1%,56%,
COc1ccc(OCC#CCN2CCC(C)CC2)cc1,28µM*,8.9µM*,-32%,0%,35µM*,
C=C1C(=O)O[C@H]2[C@H]1[C@H](OC(=O)CC(=O)O[C@@H]1C[C@@H](C)[C@@H]3C=CC(=O)[C@@]3(C)[C@H]3OC(=O)C(=C)[C@H]13)C[C@@H](C)[C@H]1C=CC(=O)[C@]12C,1%,?,-35%,-20%,-5%,
Cc1cccc(-n2c(O)c(/C=N/Nc3nc4c(c(=O)n(C)c(=O)n4C)n3C)c(=O)[nH]c2=S)c1,?,?,?,7%,-19%,ME-1 prolif=-13%
O=C(O)c1cn(Cc2ccccc2)nc1-c1ccccc1,-17%,6%,-10%,22%,33%,
CCOP(=O)(OCC)C(O)c1ccc2c(c1)OCO2 (centres undefined),-1%,9%,-5%,13%,47%,
O=C(O)c1ccc[nH]c1=S,40µM*,3.5µM*,0.89µM*,?,38%,
NC(=O)c1c(NC(=O)c2ccc(S(=O)(=O)N(CCCl)CCCl)cc2)sc2c1CCCCC2,5%,23%[59 µM],-12%,4%,18%,
Cc1cc(N2CCNCC2)nc2ccccc12,-5%,?,-17%,-16%,34%,G9a inh-2=?
Fc1cccc(CCNCc2ccccn2)c1,20µM*,1.6µM*,3.5µM*,2%,-1%,G9a inh-2=28*
CCC(c1nnnn1-c1ccc2c(c1)OCCO2)N1CCC2(CC1)C(=O)NCN2c1ccccc1 (centres undefined),·,·,·,6%,·,
Cc1cccc(-n2nc(C)c3c2NC(=O)CSC3c2ccccc2Cl)c1 (centres undefined),-27%,0%[59 µM],-29%,13%,8%,
CCc1nc(-c2ccc(C)nc2OC)no1,-7%,?,-12%,-3%,7%,G9a inh-2=1.8*
CC(=O)Nc1ccccc1C(=O)OCc1ccc(C(=O)c2ccccc2)cc1,0%,63%,21%,5%,46%,
C=C1CC[C@H](O)C/C1=C/C=C1\CCC[C@]2(C)[C@H]1CC[C@H]2[C@@H](C)CCCC(C)C,·,21%[21.5 µM],·,·,·,ME-1 prolif=-2%
SMILES,BAZ2B block,G9a inh-1,JMJD2A Tudor inh,GLS inh,HP1b binding inh,others
O=C(COc1ccc(Cl)cc1)N1CCN(Cc2ccc([N+](=O)[O-])cc2)CC1,·,2.5µM*,11µM*,1%,?,G9a inh-2=35*
O=c1c2ccccc2[se]n1-c1ccccc1,1.4µM*,1.4µM*!,8.9µM*,6.3µM*,?,
CCCCNC(=O)Oc1c(Br)cc2sc(=O)oc2c1Br,50µM*,8.9µM*,·,·,·,ME-1 prolif=?
CSc1ccc(CN2CCN(C(=O)COc3cccc(C)c3)CC2)cc1,50µM*,10µM*,8.9µM*,0%,40µM*,G9a inh-2=40*
CN(N=O)c1cc(O)ccc1O,·,0.6µM*,6.3µM*,·,?,ME-1 prolif=40µM*
CN1CC=C(/C=C/c2ccc(-c3ccccc3)cc2)CC1,-10%,·,-22%,-3%,22%,
O=C1C=CC(=O)C=C1,·,?,?,-13%,?,
